{"source": "the supplement of paper PMC8728848", "binders": {"B1": {"name": "B3GalT2 (Rattus norvegicus) (protein)", "chain": "LMLQWRRRHCCFAKMSWNAKRSLFRTHLMGVLSLVFLFAMFLFFNHHDWLPGRPGFKENPVTYTFRGFRSTKTETNQSSLRNIWKEVVPQTLRPQTATNSNNTELSPQGVTGLENTLSANGSIYNEKGTGHPNSYHFKYIINEPEKCQEKSPFLILLIAAEPGQIEARRAIRQTWGNETLAPGIQITRIFLLGISIKLNGYLQHAIQEESIQYHDIIQQEYLDTYYNLTIKTLMGMNWVATYCPHTPYVMKTDSDMFVNTEYLIHKLLKPDLPPRHNYFTGYLMRGYAPNRNKDSKWYMPPDLYPSERYPVFCSGTGYVFSGDLAEKIFKVSLGIRRLHLEDVYVGICLAKLRVDPVPPPNEFVFNHWRVSYSSCKYSHLITSHQFQPSELIKYWNHLQQNKHNACVNAAKEKAGRYRHRKLH"}}, "assay_in_all_cases": "glycan array binding signal (z-score within array); higher = stronger binding", "settings_in_all_cases": "glycan notation: IUPAC condensed, linker removed", "key": {"[1]": {"target": "Fuc(a1-2)Gal(b1-3)GlcNAc", "procedure,_shortened": "(§1)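 The Consortium for Functional Glycomics database supplied 3228 glycan arrays, of which those lacking an available protein sequence were dropped. The binding signal, a within-array Z-score, was averaged across arrays of the same protein sequence and across linkers. Negative scores can be read as non-binding.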"}, "[2]": {"target": "Fuc(a1-2)Gal(b1-3)GlcNAc6S", "procedure,_shortened": "as §1"}, "[3]": {"target": "Fuc(a1-2)Gal(b1-4)Glc", "procedure,_shortened": "as §1"}, "[4]": {"target": "Fuc(a1-2)Gal(b1-4)GlcNAc(b1-3)GalNAc", "procedure,_shortened": "as §1"}, "[5]": {"target": "Fuc(a1-2)Gal(b1-4)[Fuc(a1-3)]GlcNAc(b1-2)[Fuc(a1-2)Gal(b1-4)[Fuc(a1-3)]GlcNAc(b1-4)]Man(a1-3)[Fuc(a1-2)Gal(b1-4)[Fuc(a1-3)]GlcNAc(b1-2)Man(a1-6)]Man(b1-4)GlcNAc(b1-4)GlcNAc", "procedure,_shortened": "as §1"}, "[6]": {"target": "Fuc(a1-2)Gal6S(b1-3)GlcNAc", "procedure,_shortened": "as §1"}, "[7]": {"target": "Fuc(a1-2)[GalNAc(a1-3)]Gal(b1-3)GlcNAc(b1-2)Man(a1-3)[Fuc(a1-2)[GalNAc(a1-3)]Gal(b1-3)GlcNAc(b1-2)Man(a1-6)]Man(b1-4)GlcNAc(b1-4)GlcNAc", "procedure,_shortened": "as §1"}, "[8]": {"target": "Fuc(a1-2)[GalNAc(b1-3)]Gal", "procedure,_shortened": "as §1"}, "[9]": {"target": "Fuc(a1-3)[Gal(b1-4)]GlcNAc(b1-3)Gal(b1-4)[Fuc(a1-3)]GlcNAc(b1-3)Gal(b1-4)[Fuc(a1-3)]GlcNAc", "procedure,_shortened": "as §1"}, "[10]": {"target": "Fuc(a1-3)[Gal3S(b1-4)]Glc", "procedure,_shortened": "as §1"}, "[11]": {"target": "Fuc(a1-3)[GalNAc(b1-4)]GlcNAc6S", "procedure,_shortened": "as §1"}, "[12]": {"target": "Gal(a1-3)Gal(b1-4)GlcNAc(b1-2)Man", "procedure,_shortened": "as §1"}, "[13]": {"target": "Gal(a1-3)[Gal(a1-4)]Gal(b1-4)GlcNAc", "procedure,_shortened": "as §1"}, "[14]": {"target": "Gal(b1-3)GalNAc(a1-3)[Fuc(a1-2)]Gal(b1-4)Glc", "procedure,_shortened": "as §1"}, "[15]": {"target": "Gal(b1-3)GlcNAc(b1-2)Man(a1-3)[Gal(b1-3)GlcNAc(b1-2)Man(a1-6)]Man(b1-4)GlcNAc(b1-4)[Fuc(a1-6)]GlcNAc", "procedure,_shortened": "as §1"}, "[16]": {"target": "Gal(b1-3)GlcNAc(b1-2)Man(a1-3)[GlcNAc(b1-4)][Gal(b1-3)GlcNAc(b1-2)Man(a1-6)]Man(b1-4)GlcNAc(b1-4)GlcNAc", "procedure,_shortened": "as §1"}, "[17]": {"target": "Gal(b1-3)GlcNAc(b1-3)Gal(b1-4)GlcNAc(b1-3)Gal(b1-4)GlcNAc(b1-2)[Gal(b1-3)GlcNAc(b1-3)Gal(b1-4)GlcNAc(b1-3)Gal(b1-4)GlcNAc(b1-6)]Man(a1-6)[Gal(b1-3)GlcNAc(b1-3)Gal(b1-4)GlcNAc(b1-3)Gal(b1-4)GlcNAc(b1-2)Man(a1-3)]Man(b1-4)GlcNAc(b1-4)[Fuc(a1-6)]GlcNAc", "procedure,_shortened": "as §1"}, "[18]": {"target": "Gal(b1-3)GlcNAc(b1-3)GalNAc", "procedure,_shortened": "as §1"}, "[19]": {"target": "Gal(b1-3)GlcNAc(b1-6)[Gal(b1-3)]GalNAc", "procedure,_shortened": "as §1"}, "[20]": {"target": "Gal(b1-4)GlcNAc(b1-2)Man(a1-3)[Gal(b1-4)GlcNAc(b1-2)Man(a1-6)]Man(b1-4)GlcNAc(b1-4)GlcNAc", "procedure,_shortened": "as §1"}, "[21]": {"target": "Gal(b1-4)GlcNAc(b1-2)Man(a1-3)[GlcNAc(b1-2)Man(a1-6)]Man(b1-4)GlcNAc(b1-4)GlcNAc", "procedure,_shortened": "as §1"}, "[22]": {"target": "Gal(b1-4)GlcNAc(b1-3)Gal(b1-4)GlcNAc", "procedure,_shortened": "as §1"}, "[23]": {"target": "Gal3S(b1-3)GalNAc", "procedure,_shortened": "as §1"}, "[24]": {"target": "Gal6S(b1-3)GlcNAc", "procedure,_shortened": "as §1"}, "[25]": {"target": "Gal6S(b1-4)GlcNAc", "procedure,_shortened": "as §1"}, "[26]": {"target": "GalNAc(a1-3)GalNAc", "procedure,_shortened": "as §1"}, "[27]": {"target": "GalNAc(a1-3)GalNAc(b1-3)Gal(a1-4)Gal(b1-4)Glc", "procedure,_shortened": "as §1"}, "[28]": {"target": "GalNAc(b1-3)Gal(a1-4)Gal(b1-4)GlcNAc(b1-3)Gal(b1-4)Glc", "procedure,_shortened": "as §1"}, "[29]": {"target": "GlcNAc(b1-3)Gal(b1-4)GlcNAc(b1-2)Man(a1-3)[GlcNAc(b1-3)Gal(b1-4)GlcNAc(b1-2)Man(a1-6)]Man(b1-4)GlcNAc(b1-4)GlcNAc", "procedure,_shortened": "as §1"}, "[30]": {"target": "GlcNAc(b1-3)Gal(b1-4)GlcNAc(b1-3)Gal(b1-4)GlcNAc(b1-3)Gal(b1-4)GlcNAc(b1-3)Gal(b1-4)GlcNAc(b1-2)[GlcNAc(b1-3)Gal(b1-4)GlcNAc(b1-3)Gal(b1-4)GlcNAc(b1-3)Gal(b1-4)GlcNAc(b1-3)Gal(b1-4)GlcNAc(b1-6)]Man(a1-6)[GlcNAc(b1-3)Gal(b1-4)GlcNAc(b1-3)Gal(b1-4)GlcNAc(b1-3)Gal(b1-4)GlcNAc(b1-3)Gal(b1-4)GlcNAc(b1-2)Man(a1-3)]Man(b1-4)GlcNAc(b1-4)[Fuc(a1-6)]GlcNAc", "procedure,_shortened": "as §1"}}, "note": "Only a selection was taken, and the strongest signals are over-represented in it overall.", "data": [{"binder": "B1", "values": [{"measurement": "glycan array binding signal (z-score)", "setting": "[1]", "value": 0.359}, {"measurement": "glycan array binding signal (z-score)", "setting": "[2]", "value": -0.012}, {"measurement": "glycan array binding signal (z-score)", "setting": "[3]", "value": -0.322}, {"measurement": "glycan array binding signal (z-score)", "setting": "[4]", "value": 0.324}, {"measurement": "glycan array binding signal (z-score)", "setting": "[5]", "value": -0.914}, {"measurement": "glycan array binding signal (z-score)", "setting": "[6]", "value": 0.207}, {"measurement": "glycan array binding signal (z-score)", "setting": "[7]", "value": -0.832}, {"measurement": "glycan array binding signal (z-score)", "setting": "[8]", "value": 3.23}, {"measurement": "glycan array binding signal (z-score)", "setting": "[9]", "value": -0.328}, {"measurement": "glycan array binding signal (z-score)", "setting": "[10]", "value": 0.499}, {"measurement": "glycan array binding signal (z-score)", "setting": "[11]", "value": 2.41}, {"measurement": "glycan array binding signal (z-score)", "setting": "[12]", "value": -0.684}, {"measurement": "glycan array binding signal (z-score)", "setting": "[13]", "value": 0.28}, {"measurement": "glycan array binding signal (z-score)", "setting": "[14]", "value": -0.035}, {"measurement": "glycan array binding signal (z-score)", "setting": "[15]", "value": -0.68}, {"measurement": "glycan array binding signal (z-score)", "setting": "[16]", "value": -0.55}, {"measurement": "glycan array binding signal (z-score)", "setting": "[17]", "value": 2.97}, {"measurement": "glycan array binding signal (z-score)", "setting": "[18]", "value": 0.129}, {"measurement": "glycan array binding signal (z-score)", "setting": "[19]", "value": 0.217}, {"measurement": "glycan array binding signal (z-score)", "setting": "[20]", "value": -0.8}, {"measurement": "glycan array binding signal (z-score)", "setting": "[21]", "value": -0.763}, {"measurement": "glycan array binding signal (z-score)", "setting": "[22]", "value": 0.439}, {"measurement": "glycan array binding signal (z-score)", "setting": "[23]", "value": 0.283}, {"measurement": "glycan array binding signal (z-score)", "setting": "[24]", "value": 2.69}, {"measurement": "glycan array binding signal (z-score)", "setting": "[25]", "value": -0.022}, {"measurement": "glycan array binding signal (z-score)", "setting": "[26]", "value": -0.798}, {"measurement": "glycan array binding signal (z-score)", "setting": "[27]", "value": -0.606}, {"measurement": "glycan array binding signal (z-score)", "setting": "[28]", "value": -0.596}, {"measurement": "glycan array binding signal (z-score)", "setting": "[29]", "value": -0.524}, {"measurement": "glycan array binding signal (z-score)", "setting": "[30]", "value": -1.04}]}]}
